Assay results taken from PubChem BioAssay (EPA / NIEHS).
Active and inactive are the calls of the source. The calls were made as follows: active = hit-call score of the fitted dose curve at least 0.9, where 1 is the maximum; inactive = score below 0.9.

read-out: Apoptosis regulator Bcl-2 (Homo sapiens) (UniProt P10415); assay: LTEA_HepaRG_BCL2: Life Technologies and Expression Analysis (LTEA) Assay for Bcl-2 gene using HepaRG (AID 2283475); details: mRNA level, 48 h; actives raise or lower the signal;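 also: BCL2 transcript by TaqMan qRT-PCR normalised to ACTB GAPDH and POLR2A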
Procedure: LTEA_HepaRG is a cell based, multiplexed-readout assay that uses HepaRG, a human liver cell line, with measurements taken at 48 hours after chemical dosing on a 96-well plate.LTEA_HepaRG_BCL2 is one of 102 assay component(s) measured in the LTEA HepaRG cell culture assay. It is a marker of Cell proliferation, survival, death.Data from the assay component LTEA_HepaRG_BCL2 was analyzed into 1 endpoint. This assay endpoint, LTEA_HepaRG_BCL2, was analyzed with bidirectional fitting relative to DMSO as the negative control and baseline of activity. Using a type of inducible reporter, measures of mRNA induction for gain or loss-of-signal activity can be used to understand regulation of transcription factor activity. To generalize the intended target to other relatable targets, this assay endpoint is annotated to the cell cycle intended target family, where the subfamily is Cell proliferation, survival, death.
A total of 1060 chemcials from the ToxCast library were tested in eight-point concentration-response experiments. Cell culture and cytotoxicity assays were conducted at Thermo Fisher Scientific's Custom Services facility (Madison, WI). A single lot of human HepaRG cells (Thermo Fisher Scientific, Frederick, MD) was used for the cell culture experiments. 96-well format collagen type I coated plates of human HepaRG cells were prepared using established methods. Briefly, cryopreserved HepaRG cells were thawed, plated at a density of approximately 100,000 cells/well in HepaRG Thaw, Plate, and General Purpose media (HPRG770, Thermo Fisher Scientific), and incubated for 48 hours. 0.5% DMSO was selected as vehicle control to balance the requisite need of DMSO in HepaRG cultures to maintain differentiation (for example, baseline metabolism, proportions of hepatocytes vs. cholangiocytes), while enabling further hepatic receptor pathway activation (for example, PXR and CAR) in response to chemical exposure. 48 hours after plating, the culture medium was replaced with HepaRG Serum-Free Incudtion Media. Cells were exposed to each test chemical in duplicate and maintained in CO2 incubators for another 48 hours. Chemical plates were thawed to room temperature and 200x concentrations of treatment groups were prepared. 8-point conentration-reponse curves were made with the highest exposure at 100 uM, followed by half-log dilutions, all in 0.5% DMSO. Each test plate contained variouse controls, induction positive controls (1mM phenobarbital), cytotoxicity positive controls ([…] aflatoxin B1), vehicle controls (0.5% DMSO), and total lysis controls (0.5% DMSO). Cell morphology images were taken using an Essen IncuCyte FLR automated microscope, with six 96-well plates imaged in about 24 minutes. Images were captured and exported and JPEG files. Spent culture media was transfered to black-well plates for the LDH assay, and remaining media was sorted at -80 C for later use. Cells were treated with RLT buffer and frozen until shipped for gene expression analysis. Total RNA was isolated from the cell suspension in 75 uL of Buffer RLT (Qiagen, Germantown, MD 20874) by Quintiles/Expression Analysis (Durham, NC) using a custom isolation procedure. Total RNA from each plate well was transferred to a preamplification plate. Fluidigm's 96.96 Dynamic ArrayTM (Fluidigm, Amsterdam, the Netherlands) technology was used for gene expression analyses by quantitative reverse transcription polymerase chain reaction (qRT-PCR, performed by Quintiles/Expression Analysis, Durham, NC)89. Standard TaqManTM Assays (Applied Biosystems/ThermoFisher Scientific, Foster City, CA) were used to assess the expression of 93 genes selected based on their selectivity and sensitivity to important hepatic receptors known to be modulated by environmental chemicals; importance in human hepatocyte functionality; and hepatotoxicity. […]

Apoptosis regulator Bcl-2 (Homo sapiens), sequence (P10415 whole entry, looked up): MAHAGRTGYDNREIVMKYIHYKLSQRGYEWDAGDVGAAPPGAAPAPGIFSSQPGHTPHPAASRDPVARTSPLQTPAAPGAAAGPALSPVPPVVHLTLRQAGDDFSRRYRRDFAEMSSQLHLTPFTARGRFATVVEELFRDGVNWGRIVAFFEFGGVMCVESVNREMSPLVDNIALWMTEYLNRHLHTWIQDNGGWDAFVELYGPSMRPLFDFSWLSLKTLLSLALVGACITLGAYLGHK

SMILES	outcome	AC50
ClC1(Cl)C2(Cl)C3(Cl)C4(Cl)C(Cl)(Cl)C5(Cl)C3(Cl)C1(Cl)C5(Cl)C24Cl (stereo unspecified)	inactive	–
O=C(Nc1ccc2[nH]ccc2c1)c1cc2cc(F)ccc2n1Cc1cccc(F)c1	–	22.7 µM (active)
CCOP(=S)(OCC)SCSP(=S)(OCC)OCC	inactive	–
C[C@@H]1C[C@@H]([C@H](O)CC2CC(=O)NC(=O)C2)C(=O)[C@@H](C)C1	inactive	–
CN(C)N=O	inactive	–
O=C(O)C(F)(F)C(F)(F)C(F)(F)C(F)(F)C(F)(F)C(F)(F)F	inactive	–
CC(C)(C)c1cc(O)ccc1O	inactive	–
O=C(O)C(Cl)(Cl)Cl	inactive	–
CC(C)(C)CC(C)(C)c1ccc(O)cc1	inactive	–
O=[N+]([O-])c1ccc(O)c([N+](=O)[O-])c1	–	12.1 µM (active)
NC(=O)O	inactive	–
O=C(O)C(F)(F)C(F)(F)C(F)(F)C(F)(F)C(F)(F)C(F)(F)C(F)(F)C(F)(F)C(F)(F)C(F)(F)F	inactive	–
CCC(C)(C)c1ccc(O)c(C(C)(C)CC)c1	inactive	–
O=c1[nH]c(=O)[nH]c(=O)[nH]1	inactive	–
COc1cc(-c2ccc(N)c(OC)c2)ccc1N	inactive	–
Cn1sc(Cl)cc1=O	inactive	–

SMILES	outcome	AC50
Cc1ccccc1N	inactive	–
CC(=O)[O][Hg][c]1ccccc1	inactive	–
C=CC(=O)OCCCCCC(C)C	inactive	–
CCOP(=S)(OCC)Oc1nc(Cl)c(Cl)cc1Cl	inactive	–
C[C@]12CCC(=O)C[C@@H]1CC[C@@H]1[C@@H]2CC[C@]2(C)[C@@H](O)CC[C@@H]12	inactive	–
CC(C)(c1ccccc1)c1ccc(O)c(C(C)(C)c2ccccc2)c1	–	81.6 µM (active)
CCN1CCC2(CC1)COc1cc3c(cc12)N(C(=O)c1ccc(-c2ccc(-c4nnc(C)o4)cc2C)cc1)CC3	inactive	–
CC12CC1(C)C(=O)N(c1cc(Cl)cc(Cl)c1)C2=O (stereo unspecified)	inactive	–
Oc1cccc2cccnc12	inactive	–
ClCC(Cl)CCl	inactive	–
CCCCCCCCc1ccc(O)cc1	inactive	–
CCC(=O)C(CC(C)N(C)C)(c1ccccc1)c1ccccc1 (stereo unspecified)	inactive	–
CC(C)(OO)c1ccccc1	inactive	–
O=C1C2(Cl)C3(Cl)C4(Cl)C(Cl)(Cl)C5(Cl)C3(Cl)C1(Cl)C5(Cl)C24Cl (stereo unspecified)	–	11.1 µM (active)
C=C(C)C(=O)[O][Sn]([CH2]CCC)([CH2]CCC)[CH2]CCC	–	2.07 µM (active)
